Experimental findings from PubChem BioAssay AID1986 (Sanford-Burnham Center for Chemical Genomics, 2009) are described below.

What is called inhibition is the change of the read-out against control, counted positive when it falls.

SMILES strings stand for the structures. In all, about 290,000 compounds went through this assay and about 890 (0.31%) were called active. Rule as the data show it: active = inhibition mostly above about 52% (no sharp cut-off); inactive = mostly below about 76%. The full list was thinned out, with actives kept by preference.

This assay in a line: cell-free HIV fusion peptide-binding blockers – biochemical, uHTS, fluorescence dequenching, primary screen (AID 1986). The following applies: 30 min, stronger effect = higher value.
[1] abbreviates: measured here: repeat confirmation average inhibition, at 18.6 µM.

`CC(=O)Nc1sc(N/N=C\c2ccc(O)cc2)nc1-c1cccs1`: where the note is “at 20 µM”, the inhibition was -0.1% (inactive).

On to `COc1ccc(/C=c2\s/c(=C/C(=O)c3ccc(C)cc3)[nH]c2=O)c(OC)c1`, for which the inhibition (at 20 µM) is 47.8% (inactive).

`NC(=O)C[n+]1cccc2ccccc21`: the inhibition (at 20 µM) was 1.3% (inactive).

For `Nc1c(C(=O)Nc2ccccc2)sc2nc3c(c(-c4ccco4)c12)CCC3`, the inhibition (at 20 µM) is -1.5% (inactive).

On to `O=Cc1ccc(-c2cccc(C(=O)O)c2)o1`, for which, for the setting “at 20 µM”, the inhibition is 2.4% (inactive).

Consider `CCOc1ccccc1C(=O)NC1CCN(Cc2ccccc2)CC1`, for which, for the setting “at 20 µM”, the inhibition was -0.3% (inactive).

Take `O=C(OCc1c(Cl)cccc1Cl)c1cccnc1`: the inhibition (at 20 µM) is -1.3% (inactive).

Take `O=C(NN1C(=O)/C(=C/C=C/c2ccco2)SC1=S)c1ccccc1O`: the inhibition runs as follows: (at 20 µM) 65.1% (inactive); under setting [1], 46.4%.

`Cn1c(N=Nc2ccc(N3CCOCC3)cc2)[n+](C)c2ccccc21`: under “at 20 µM”, the inhibition is -4.1% (inactive).

As for `Cc1cc(-c2csc(NC(=O)c3ccc(C#N)cc3)n2)c(C)n1Cc1ccccc1`, where the note is “at 20 µM”, the inhibition is 15.9% (inactive).

For the compound `N#Cc1c(N)sc(=S)c2c1CCCC2`, the inhibition (at 20 µM) is 0% (inactive).

`CN(C)c1ccc(/C=C2\CCC/C(=C\c3ccccc3)C2=O)cc1`: the inhibition is, setting by setting: (at 20 µM) 80.8% (active); under setting [1], 70.4%.

With `Cc1cc(C)c2nc(-c3ccccn3)cc(C(=O)Nc3ccc(S(=O)(=O)Nc4onc(C)c4C)cc3)c2c1`, the inhibition (at 20 µM) was 70.5% (active).

In the case of `COc1cc(/C=N/NC(=S)NCCN2CCOCC2)cc(OC)c1OC`, the inhibition (at 20 µM) was -0.8% (inactive).

As for `O=C(NN=C1CCN(Cc2ccccc2)CC1)c1cc2ccccc2cc1O`, the inhibition (at 20 µM) was 56% (active).

Take `CCOC(=O)CC1C(=O)NCCN1c1nc2ccc(C)cn2c(=O)c1/C=C1\SC(=S)N(C(C)CC)C1=O` (stereo not drawn): the inhibition (at 20 µM) was 148% (inactive).

For the compound `O=Cc1ccc(-c2nc3ccccc3s2)o1`, the inhibition (at 20 µM) is 1.2% (inactive).

For `COc1ccccc1CNC(=O)C1CCC(CNS(=O)(=O)c2ccc(F)cc2)CC1` (stereo not drawn), under “at 20 µM”, the inhibition is -1% (inactive).

As for `CCNC(=S)NS(=O)(=O)c1ccc(C)cc1`, where the note is “at 20 µM”, the inhibition is -1.7% (inactive).

For `CCOc1cc(/C=C2/C(=O)ON=C2C)cc(Br)c1O`, the inhibition is 57.8% (active) (at 20 µM) and 51.8% under setting [1].

In the case of `COc1ccc(-c2nn(-c3ccccc3)cc2C(=O)N/N=C/c2ccc([N+](=O)[O-])o2)cc1`, the inhibition was 55.9% (inactive) (at 20 µM) and 0.9% under setting [1].

As for `CSC1=NSC2=NC(=O)/C(=C\c3coc4ccccc4c3=O)C(=N)N12`, the inhibition (at 20 µM) was 44.5% (inactive).

`NC1=NC(=O)/C(=C\c2cc([N+](=O)[O-])ccc2Cl)S1`: for the setting “at 20 µM”, the inhibition was -3.5% (inactive).

For `O=C(O)c1cccc(-n2c(O)c(C=C3N=c4ccccc4=N3)sc2=S)c1`, under “at 20 µM”, the inhibition was 32.8% (inactive).

Consider `COC(=O)c1c(/N=C/NOCc2ccc(Cl)cc2)sc2c1CCN(c1ncc(C(F)(F)F)cc1Cl)C2`, for which, under “at 20 µM”, the inhibition was -1.7% (inactive).

In the case of `Cc1cc(Cc2ccc(N)c(C)c2)ccc1N`, where the note is “at 20 µM”, the inhibition was -1.4% (inactive).

On to `CCOC(=O)/C(C#N)=C\c1ccc(N2CCN(C)CC2)cc1`, for which, for the setting “at 20 µM”, the inhibition is 4% (inactive).

Consider `CCOC(=O)/C(C#N)=C\C=C1C=CN(C)C=C1`, for which the inhibition by setting is: (at 20 µM) 98.3% (active); under setting [1], 52.3%.

In the case of `COc1ccc(CNC(=O)Oc2ccccc2)cc1Cl`, the inhibition (at 20 µM) was -0.6% (inactive).

Turning to `C/C(=N\NC(=O)CN(c1ccc(Oc2ccccc2)cc1)S(C)(=O)=O)C(C)(C)C`, the inhibition (at 20 µM) was -0.5% (inactive).

On to `CCCNC(=O)NC(=O)CSc1nnc(C)n1N`, for which the inhibition (at 20 µM) is 1.6% (inactive).

Turning to `O=C(O)CCCNc1cc(N2CCC3(CC2)OCCO3)c2noc3c2c1C(=O)c1ccccc1-3`, where the note is “at 20 µM”, the inhibition is 58.7% (active).

`Oc1c(C=Nc2cccnc2)sc2ccccc12`: the inhibition (at 20 µM) is 1.4% (inactive).

As to `CCN1C(=O)/C(=C/N2CCc3ccccc3C2)SC1=S`, the inhibition (at 20 µM) was 0.4% (inactive).

As to `Cc1ccc(/C=C/c2nc3sc(C(=O)O)c(C)c3c(=O)[nH]2)cc1[N+](=O)[O-]`, the inhibition (at 20 µM) is 73% (active).

In the case of `CCCN1CCN(C(=O)CCn2c(=O)c3cccn3c3cccnc32)CC1`, where the note is “at 20 µM”, the inhibition was 0.2% (inactive).

On to `O=C(NC1CCc2ccccc21)c1cc(COc2c(F)cccc2F)on1` (stereo not drawn), for which the inhibition (at 20 µM) is 0.3% (inactive).

In the case of `COc1ccc2c(ccc[n+]2CC(=O)c2ccccc2)c1`, for the setting “at 20 µM”, the inhibition is 1.3% (inactive).

With `O=C(O)COc1ccccc1C(Nc1cccnc1)c1cc(Cl)c2cccnc2c1O` (stereo not drawn), for the setting “at 20 µM”, the inhibition is 77.6% (active).

Consider `O=C(COc1ncnc2ccccc12)Nc1cc([N+](=O)[O-])ccc1Cl`, for which the inhibition (at 20 µM) was -0.3% (inactive).

On to `CN1CC=C2C(C#N)=C(N)C(C#N)(C#N)[C@H](c3cccs3)[C@H]2C1`, for which the inhibition (at 20 µM) is 25.9% (inactive).

Take `CC(=O)NS(=O)(=O)c1ccc(N=c2ssc3c2-c2cc(C)c(C)cc2NC3(C)C)cc1`: the inhibition (at 20 µM) is 51.7% (inactive) and the inhibition under setting [1] was 11.3%.

For `O=S(=O)(O)c1cc(O)c2c(O)c(N=Nc3cc(Cl)ccc3O)c(S(=O)(=O)O)cc2c1`, for the setting “at 20 µM”, the inhibition was 55.7% (active).

As for `O=C(/C=C/c1ccco1)Nc1cccc(NC(=O)/C=C/c2ccco2)n1`, the inhibition was 93.3% (inactive) (at 20 µM) and 1.5% under setting [1].

Turning to `O=C(O)c1ccccc1Nc1ccccc1C(=O)O`, where the note is “at 20 µM”, the inhibition is 4% (inactive).

On to `O/N=C\c1ccc2noc(-c3ccc(Cl)cc3)c2c1`, for which the inhibition (at 20 µM) is 0% (inactive).

In the case of `FC(F)(F)c1nc2cc3nc4ccccc4[nH]c3cc2n1`, under “at 20 µM”, the inhibition is 3.4% (inactive).

As for `CCN(CC)c1nc2n(c(=O)n1)CCN2CC`, for the setting “at 20 µM”, the inhibition was 2.4% (inactive).

Regarding `O=C(CCN1C(=O)c2ccc([N+](=O)[O-])cc2C1=O)Nc1nccs1`, under “at 20 µM”, the inhibition is -0.3% (inactive).

Turning to `O=C(O)CCCN1C(=O)/C(=C\c2ccco2)SC1=S`, the inhibition runs as follows: (at 20 µM) 53% (inactive); under setting [1], 3.5%.

On to `CCOC(=O)C(NC(C)=O)(Nc1ccc(S(=O)(=O)Nc2cc(C)on2)cc1)C(F)(F)F` (stereo not drawn), for which the inhibition (at 20 µM) is 3.7% (inactive).

Turning to `O=[N+]([O-])c1ccccc1OCCCNCc1ccccc1`, the inhibition (at 20 µM) is 1.6% (inactive).

Regarding `O=C(O)CCCN1C(=O)/C(=C\c2ccccc2OCc2ccccc2)SC1=S`, the inhibition is, setting by setting: (at 20 µM) 63.8% (inactive); under setting [1], 37.2%.

`Cc1nc(Oc2cccc(Cl)c2)c2oc3ccccc3c2n1`: the inhibition (at 20 µM) was -0.8% (inactive).

Regarding `O=C(O)c1ccc(-n2cccc2/C=C2/SC(=O)N(CC(=O)N3CCCC3)C2=O)cc1`, the inhibition (at 20 µM) was 33.4% (inactive).

Turning to `COc1cc(/C=C2\SC(=Nc3ccccc3)NC2=O)cc(Cl)c1O`, the inhibition is 90% (active) (at 20 µM) and 60.8% under setting [1].

With `CC(C)C(C(=O)O)N1C(=O)/C(=C/C=C/c2ccco2)SC1=S` (stereo not drawn), the inhibition is, setting by setting: (at 20 µM) 76.1% (inactive); under setting [1], 36.6%.
